Source: PubChem BioAssay
Sampled rows, rich in hits. Any-hit rate of the full collection: about 2.4%.
POLK inh = inhibitors of human DNA polymerase kappa; Q9UBT6; purified Pol kappa, fluorescent DNA synthesis assay, 10 min; Potency, µM (doses to about 107 µM), hits mostly inhibitors; actives 0.53% (n = 400,000)
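10 nM Pol kappa preincubated 15 min at room temperature with compounds, then reaction started with substrate at 50 nM final. Fluorescence read kinetically at 0 and 10 min; buffer-only wells served as negative control.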
Pol beta inh = blocks human DNA polymerase beta activity | P06746 | Pol beta primer extension/strand displacement, fluorescence kinetic | Potency, µM (top dose mostly 114 µM), most hits filed as inhibitors | actives 1.3% (n = 340,000) | AID 485314
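Reaction started by 50 nM substrate onto compound-treated Pol beta (10 nM, 15 min preincubation, room temperature); plates read at 0 min and 10 min. Normalized concentration-effect data fitted by four-parameter Hill equation.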
Pol iota inh = blocks human DNA polymerase iota activity | Q9UNA4 | Pol iota fluorescent replication assay, 10 min | Potency, µM (series often up to 115 µM), usual class: inhibitors | actives 1% (n = 390,000)
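Pol iota at 10 nM preincubated 15 min with compounds at room temperature; reaction started with fluorescent substrate, 50 nM final. Fluorescence read kinetically at 0 and 10 min; buffer-only wells as negative control.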
FEN1 inhibitor = human FEN1 inhibition. Recombinant FEN1 flap cleavage, fluorescence, 15 min. Potency, µM (highest dose often 114 µM), actives largely listed as inhibitors. actives 0.35% (n = 390,000); note: nearly all actives have a fitted effect of over 65% in size
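Nuclease activity of 10 nM FEN1 was measured after 15 min of room-temperature exposure to titrated compounds, by adding 50 nM flap substrate and reading plates at 0 and 15 min.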
Pol eta inh = inhibitors of human DNA polymerase eta; recombinant Pol eta, fluorescent DNA replication assay; Potency, µM (titrated, usually from 114 µM), hits mostly inhibitors; actives 1.2% (n = 390,000); AID 588591
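Pol eta (10 nM) was preincubated with compounds for 15 min at room temperature, after which fluorescent replication substrate (50 nM final) was added to start the reaction. Fluorescence was read kinetically at 0 and 10 min.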
WRN helicase inh-1 = inhibitors of human WRN helicase. Q14191. WRN helicase unwinding, fluorescent forked duplex, kinetic. Potency, µM (top dose mostly 114 µM), hits mostly inhibitors. actives 0.46% (n = 360,000); note: nearly all actives have a fitted effect of over 55% in size
Target sequence (Q14191 whole entry, looked up): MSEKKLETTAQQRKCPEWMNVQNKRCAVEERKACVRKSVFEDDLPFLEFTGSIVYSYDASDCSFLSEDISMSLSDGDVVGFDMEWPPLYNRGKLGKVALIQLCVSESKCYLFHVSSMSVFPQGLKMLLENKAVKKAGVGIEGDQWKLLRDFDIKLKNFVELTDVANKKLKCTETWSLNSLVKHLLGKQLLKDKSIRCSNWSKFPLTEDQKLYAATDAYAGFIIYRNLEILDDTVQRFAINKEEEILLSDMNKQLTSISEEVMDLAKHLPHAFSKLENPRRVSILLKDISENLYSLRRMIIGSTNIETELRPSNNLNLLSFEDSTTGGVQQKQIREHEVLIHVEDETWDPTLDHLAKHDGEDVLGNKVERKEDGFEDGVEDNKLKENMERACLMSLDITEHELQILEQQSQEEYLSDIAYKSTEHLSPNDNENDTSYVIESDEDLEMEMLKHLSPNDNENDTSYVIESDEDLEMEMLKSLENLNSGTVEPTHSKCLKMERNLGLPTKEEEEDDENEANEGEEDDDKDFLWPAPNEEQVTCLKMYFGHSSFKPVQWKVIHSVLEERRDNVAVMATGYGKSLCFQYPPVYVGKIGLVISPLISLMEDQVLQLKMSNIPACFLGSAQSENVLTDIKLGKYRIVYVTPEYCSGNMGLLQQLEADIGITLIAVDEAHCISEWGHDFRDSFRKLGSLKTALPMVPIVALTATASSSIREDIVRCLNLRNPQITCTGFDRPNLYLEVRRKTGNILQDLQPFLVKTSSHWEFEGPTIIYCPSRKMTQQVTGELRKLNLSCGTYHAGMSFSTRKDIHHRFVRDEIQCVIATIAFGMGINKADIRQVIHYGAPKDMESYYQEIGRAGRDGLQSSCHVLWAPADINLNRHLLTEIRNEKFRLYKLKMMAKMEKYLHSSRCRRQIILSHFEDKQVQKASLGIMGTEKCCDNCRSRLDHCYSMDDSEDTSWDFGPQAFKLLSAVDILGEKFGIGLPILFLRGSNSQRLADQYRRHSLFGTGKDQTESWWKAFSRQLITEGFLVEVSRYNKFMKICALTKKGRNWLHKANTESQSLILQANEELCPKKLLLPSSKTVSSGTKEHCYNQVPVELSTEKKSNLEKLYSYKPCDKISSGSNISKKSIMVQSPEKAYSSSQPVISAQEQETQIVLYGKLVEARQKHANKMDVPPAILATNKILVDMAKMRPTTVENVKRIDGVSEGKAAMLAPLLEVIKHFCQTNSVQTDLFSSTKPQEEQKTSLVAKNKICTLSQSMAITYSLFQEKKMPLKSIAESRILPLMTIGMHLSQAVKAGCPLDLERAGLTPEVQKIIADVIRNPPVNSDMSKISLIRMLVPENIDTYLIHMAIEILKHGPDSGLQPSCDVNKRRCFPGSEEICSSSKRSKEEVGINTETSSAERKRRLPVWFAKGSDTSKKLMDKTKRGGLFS
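WRN at 20 nM final was preincubated with compound for 15 min at room temperature; reaction started with 100 nM forked duplex oligonucleotide carrying fluorophore and quencher plus 2 mM ATP (final). Unwinding followed kinetically by red fluorescence (ex 525/em 598 nm).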
WRN helicase inh-2 = confirmation of human WRN helicase inhibitors; WRN helicase DNA unwinding, fluorescence kinetic; shares compounds with WRN helicase inh-1; actives 63% (n = 610); Potency, µM (top dose mostly 57.1 µM), actives largely listed as inhibitors; note: nearly all actives have a fitted effect of over 65% in size
TO displacement = counter-screen for WRN helicase inhibitors: DNA binding; AID 720499; thiazole orange DNA binding displacement, fluorescence; actives 10% (n = 610); shares compounds with WRN helicase inh-1; Potency, µM (highest dose often 57.1 µM), actives largely listed as inhibitors;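 note: drop in dye fluorescence marks compound binding to DNA; nearly all actives have a fitted effect of over 60% in size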
BLM helicase inh = BLM helicase inhibition, WRN selectivity check; shares compounds with WRN helicase inh-1; Recombinant BLM helicase DNA unwinding, red fluorescence; Potency, µM (top dose mostly 57.1 µM), usual class: inhibitors; actives 60% (n = 610); AID 720503; note: nearly all actives have a fitted effect of over 60% in size
Large screens that a line does not name were inactive (follow-up assays come after a bar, where shown). Calls come from the whole dose curve; as a rule, active = well fitted curve in the direction sought with a large enough effect; inconclusive = small, poorly fitted or top-dose-only effect, or another doubt; inactive = no such curve, though single readings can be large; an effect the other way counts as inactive or inconclusive.

CCOC(=O)c1c(C)c(C(=O)NCc2ccccn2)c(C)n1C	none
Cc1ccccc1Cn1ccc(-c2ccc3c(c2)OCO3)n1	none
Cc1cccc(OCc2nnc(SCC(=O)Nc3nccs3)o2)c1	none
Cc1cc(=O)oc2cc(Oc3ccc(C(N)=O)cc3[N+](=O)[O-])ccc12	Pol iota inh inconclusive, WRN helicase inh-1 inconclusive | WRN helicase inh-2 inconclusive | TO displacement inactive | BLM helicase inh inactive
CCCCNC(=O)c1cccc(-n2c(C)nc3cccnc32)c1	none (no result: WRN helicase inh-1)
COc1ccc(Cc2nc3ccc(C(=O)NCCc4ncccc4C)cc3o2)cc1OC	none (no result: POLK inh, Pol beta inh, Pol iota inh, FEN1 inhibitor)
COc1ccc(Cl)cc1NC(=O)c1c(NCc2sccc2C)sc2c1CCCC2	Pol iota inh inconclusive, FEN1 inhibitor 79µM (no result: WRN helicase inh-1) | WRN helicase inh-2 inactive | TO displacement inconclusive | BLM helicase inh inconclusive
O=C(Cn1c(=O)n(-c2cccc(Cl)c2)c(=O)n1CC(=O)N1CCCCC1)N1CCCCC1	none
CC1(C)CC(=O)C(C(C2=C(O)CC(C)(C)CC2=O)c2cccs2)C(=O)C1 (centres undefined)	Pol iota inh inconclusive, WRN helicase inh-1 inconclusive | WRN helicase inh-2 inactive | TO displacement inactive | BLM helicase inh inactive
C[C@@H]1NC(=O)N[C@@H]1CCCCCC(=O)O	Pol eta inh inconclusive, WRN helicase inh-1 inconclusive (no result: Pol beta inh) | WRN helicase inh-2 inconclusive | TO displacement inactive | BLM helicase inh inconclusive
OC[C@H]1O[C@@H](c2nc(-c3nc(-c4ccc(F)cc4)no3)cs2)[C@H](O)[C@@H]1O	none (no result: POLK inh, Pol beta inh, Pol iota inh, FEN1 inhibitor, Pol eta inh)
CC(NC(=O)COC(=O)/C=C/c1ccc([N+](=O)[O-])cc1)c1ccccc1 (centres undefined)	POLK inh inconclusive, Pol iota inh 89µM, WRN helicase inh-1 inconclusive | WRN helicase inh-2 inactive | TO displacement inactive | BLM helicase inh inactive
O=C(CSc1nnc(-c2cnccn2)n1Cc1ccco1)c1ccc(Cl)cc1	Pol iota inh inconclusive, WRN helicase inh-1 inconclusive | WRN helicase inh-2 inactive | TO displacement inactive | BLM helicase inh inactive
Cc1cc(-c2n[nH]c(=S)n2/N=C/c2ccc(Cl)c([N+](=O)[O-])c2)n[nH]1	none
Cc1ccccc1OCC(=O)NNC(=O)CCN1C(=O)c2ccccc2C1=O	none
O=S(=O)(/N=C(/Sc1ccccc1)c1ccccc1)c1ccc(Cl)cc1	Pol iota inh inconclusive (no result: Pol beta inh, Pol eta inh, WRN helicase inh-1)
COc1ccc(N(CC(=O)N/N=C/c2cccc(OC)c2OC)S(=O)(=O)c2ccccc2)cc1	Pol beta inh inconclusive
CC(=O)NC1C(=O)N(CCN2CCOCC2)c2ccc(Cl)cc21 (centres undefined)	Pol iota inh inconclusive, FEN1 inhibitor inconclusive, Pol eta inh inconclusive, WRN helicase inh-1 22µM | WRN helicase inh-2 inactive | TO displacement inactive | BLM helicase inh inactive
O=C1Nc2ccc3sc4ccccc4c3c2C1=O	Pol beta inh 5.6µM, Pol iota inh 22µM, FEN1 inhibitor inconclusive, Pol eta inh inconclusive, WRN helicase inh-1 inconclusive | WRN helicase inh-2 inconclusive | TO displacement 24µM | BLM helicase inh 7.6µM
Oc1cc2c(cc1C(c1ccc(Br)cc1)N1CCCC1)OCO2 (centres undefined)	Pol iota inh inconclusive, WRN helicase inh-1 45µM | WRN helicase inh-2 inconclusive | TO displacement inactive | BLM helicase inh inconclusive
CCc1ccccc1NC(=O)c1cc(S(=O)(=O)NCCc2ccc(OC)c(OC)c2)ccc1F	none (no result: WRN helicase inh-1)
CC(C)Cc1csc(NC(=O)c2ccc(F)cc2)c1C(=O)O	none
O=C(O)c1ccccc1-c1ccc(/C=C/c2cc(C(F)(F)F)[nH]c(=O)n2)o1	POLK inh inconclusive, Pol beta inh inconclusive, Pol iota inh inconclusive, Pol eta inh 50µM, WRN helicase inh-1 79µM | WRN helicase inh-2 24µM | TO displacement inactive | BLM helicase inh inactive
COc1cc(N=Nc2cccc(S(N)(=O)=O)c2)c2ccccc2c1N	Pol beta inh inconclusive, Pol iota inh inconclusive, FEN1 inhibitor 45µM, Pol eta inh inconclusive, WRN helicase inh-1 inconclusive | WRN helicase inh-2 inconclusive | TO displacement inconclusive | BLM helicase inh inconclusive
CC(O)(c1ccccc1)c1nc(-c2ccncc2)cs1 (centres undefined)	WRN helicase inh-1 inconclusive (no result: POLK inh, Pol beta inh, Pol iota inh, FEN1 inhibitor, Pol eta inh) | WRN helicase inh-2 inconclusive | TO displacement inactive | BLM helicase inh inconclusive
CCOC(=O)C1=C(C)N=c2sc(=Cc3ccc(OCC(=O)O)cc3)c(=O)n2C1c1ccc(Cl)cc1 (centres undefined)	WRN helicase inh-1 inconclusive (no result: POLK inh, Pol beta inh, Pol iota inh, FEN1 inhibitor, Pol eta inh) | WRN helicase inh-2 7.6µM | TO displacement inactive | BLM helicase inh 3.4µM
CCOC(=O)C1=C(C)N=c2sc(=Cc3cc(Cl)c(OCC(=O)O)c(Cl)c3)c(=O)n2C1c1cccc(OC)c1 (centres undefined)	WRN helicase inh-1 79µM (no result: POLK inh, Pol beta inh, Pol iota inh, FEN1 inhibitor, Pol eta inh) | WRN helicase inh-2 30µM | TO displacement inactive | BLM helicase inh inconclusive
COc1cc(C(CCN2CCCCC2)c2c(OC)cc(OC)c3c(-c4ccccc4)cc(=O)oc23)cc(OC)c1OC (centres undefined)	Pol beta inh inconclusive
COc1cc(C)c2sc3ccccc3c(=O)c2c1NCCN(C)C	Pol eta inh inconclusive, WRN helicase inh-1 35µM (no result: POLK inh, Pol beta inh, Pol iota inh, FEN1 inhibitor) | WRN helicase inh-2 inconclusive | TO displacement 17µM | BLM helicase inh inconclusive
Fc1cccc(-c2nnn3c2nc(NCCc2ccccc2)c2ccccc23)c1	none (no result: WRN helicase inh-1)
O=c1c2ccccc2nc(/C=C/c2ccc([N+](=O)[O-])cc2)n1CCCO	none
Cn1cnc([N+](=O)[O-])c1S(=O)(=O)c1ccc(Cl)cc1	WRN helicase inh-1 inconclusive | WRN helicase inh-2 inactive | TO displacement inactive | BLM helicase inh inactive
N#C/C(=C/c1ccc(N2CCCCC2)o1)C(=O)Nc1ccc2ccccc2c1	Pol beta inh inconclusive, Pol iota inh inconclusive, Pol eta inh inconclusive, WRN helicase inh-1 inconclusive | WRN helicase inh-2 inconclusive | TO displacement inactive | BLM helicase inh 22µM
COc1ccc2c3c(c(=O)oc2c1)C1O[C@](CCCCN2C(=O)c4ccccc4C2=O)(Cc2cc(OC)c(OC)cc21)O3	none (no result: POLK inh, Pol iota inh, FEN1 inhibitor, Pol eta inh, WRN helicase inh-1)
Cc1nc2c(cc1C(=O)N/N=C/c1ccc(O)c(O)c1)c(=O)n(C)c(=O)n2C	Pol beta inh 45µM, Pol iota inh inconclusive, Pol eta inh inconclusive, WRN helicase inh-1 inconclusive | WRN helicase inh-2 inconclusive | TO displacement inactive | BLM helicase inh inconclusive
O=C(CCNS(=O)(=O)c1ccccc1)OCC(=O)c1ccc(F)cc1	none (no result: Pol beta inh)
COc1ccc(CCNC(=O)CCn2c(=O)c3ccccc3n(Cc3ccccc3)c2=O)cc1OC	none (no result: WRN helicase inh-1)
